Laboratory results from PubChem BioAssay (Tox21).
Values without a mark were called inactive. Records with an inconclusive call do not appear. Where a call stands in place of a potency, no number is given. Active and inactive are the calls of the source. Unless noted, the call rests on the fitted dose curve; in most records, active means well fitted curve in the direction sought with a large enough effect in the repeat runs; inconclusive means weak or mixed curves; inactive means no such curve, though single readings can be large; an effect the other way counts as inactive or inconclusive.

Experiments:
[1] = qHTS assay to identify small molecule agonists of the estrogen receptor beta (ER-beta) signaling pathway - cell viability counter screen (AID 1259380); further: nearly all actives have a fitted effect of over 30% in size; further: potency means the concentration at half of the fitted maximal effect
Procedure, shortened: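 Same-well viability counter screen. Cells: ER-beta-UAS-bla HEK293T, plated 6 hr before compound, in 2% charcoal-stripped FBS. Compound exposure 16 hr, 37C; viability by CellTiter-Glo luminescence after 30 min at room temperature.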

[2] = qHTS assay to identify small molecule antagonists of the estrogen receptor beta (ER-beta) signaling pathway - cell viability counter screen (AID 1259382);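 further: HEK293T cells carrying ER-beta-UAS-bla reporter stimulated with estradiol; series mostly up to about 92 µM; nearly all actives have a fitted effect of over 55% in size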
Procedure, shortened: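 Following a 6 hr plating period, HEK293T cells carrying a UAS-driven beta-lactamase reporter under ER-beta control received compounds and 1nM E2 (final). After 16 hr at 37C and 2 hr substrate loading, CellTiter-Glo luminescence indicated viability.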

[3] = target: Estrogen receptor (Homo sapiens) (UniProt P03372); test: qHTS assay to identify small molecule agonists of the estrogen receptor alpha (ER-alpha) signaling pathway in the presence of an antagonist (AID 1259383; calls by dose curve; further: top concentration of the series differs between compounds; nearly all actives have a fitted effect of over 15% in size)
Procedure, shortened: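 Cells are hormone-deprived for 5 days (charcoal-stripped FBS, no phenol red), plated for 24hr, spiked with 10.0nM ICI-182,780, then dosed at 15 concentrations. After 22hr at 37C, ONE-Glo luminescence reports ERE-luciferase activity.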

[4] = qHTS assay to identify small molecule agonists or antagonists of the thyroid stimulating hormone receptor (TSHR) signaling pathway - wild type cell line counter screen (AID 1259384; calls by dose curve)
Procedure, shortened: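 Wild-type HEK293 cells were plated 18 h at 37 C/5% CO2, pin-dosed with compound plus Ro20-1724 medium, held 30 min at room temperature, then given cAMP-d2 and anti-cAMP-cryptate; fluorescence was read after 1 h. Fifteen concentrations, triplicate.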

[5] = target: Thyrotropin receptor (Homo sapiens) (UniProt P16473); test: qHTS assay to identify small molecule antagonists of the thyroid stimulating hormone receptor (TSHR) signaling pathway (AID 1259385; calls by dose curve; further: nearly all actives have a fitted effect of over 20% in size)
Procedure, shortened: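 TSHR-HEK293 cells were plated and held 18 h at 37C/5% CO2, then given compound plus Ro20-1724 and stimulated with TSH at 1.5 ng/mL final. After 30 min at room temperature, cAMP was detected with cAMP-d2/anti-cAMP-cryptate (1 h) by fluorescence.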

[6] = qHTS assay to identify small molecule agonists of the estrogen receptor alpha (ER-alpha) signaling pathway in the presence of an antagonist - cell viability counter screen (AID 1259386);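 further: cells exposed to compounds for 22 h at 37 °C before the viability read; nearly all actives have a fitted effect of over 30% in size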; further: potency means the concentration at half of the fitted maximal effect
Procedure, shortened: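 Cells are starved of estrogens for 5 days in charcoal-stripped serum, seeded for 24hr and co-treated with ICI-182,780 (10.0nM final) and test compounds. After 22hr at 37C, viability is read as CellTiter-Fluor fluorescence.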

[7] = target: Progesterone receptor (Homo sapiens) (UniProt P06401); test: qHTS assay to identify small molecule agonists of the progesterone receptor (PR) signaling pathway (AID 1346784; calls by dose curve; further: nearly all actives have a fitted effect of over 30% in size)
Procedure, shortened: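 HEK 293T PR-UAS-bla reporter cells, 2% charcoal-stripped FBS; 6 hr settle at 37C/5% CO2, compound (DMSO) 16 hr, LiveBLAzer B/G FRET substrate 2 hr RT, fluorescence intensity read.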

[8] = qHTS assay to identify small molecule agonists of the progesterone receptor (PR) signaling pathway - cell viability counter screen (AID 1346799; calls by dose curve; further: nearly all actives have a fitted effect of over 45% in size)
Procedure, shortened: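 HEK293T PR-UAS-bla, 3,000 cells/well, 2% charcoal-stripped FBS; 6 h settle, compound 16 h at 37C/5% CO2; LiveBLAzer 2 h RT, then CellTiter-Glo 30 min RT, luminescence read.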

[9] = qHTS assay to identify small molecule antagonists of the TGF-beta/Smad signaling pathway - cell viability counter screen (AID 1346824); further: nearly all actives have a fitted effect of over 50% in size
Procedure, shortened: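 SBE-bla HEK 293T cells were plated overnight at 37 C, then given compounds in DMSO plus TGF-beta1 (added as 0.25 ng/mL solution) for 5 hr. After the bla read, CellTiter-Glo was added to the same wells and luminescence read after 30 min at room temperature.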

[10] = qHTS assay to identify small molecule agonists of the TGF-beta/Smad signaling pathway - cell viability counter screen (AID 1346829); further: top concentration of the series differs between compounds; nearly all actives have a fitted effect of over 45% in size
Procedure, shortened: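 Cytotoxicity counter screen: CellTiter-Glo luminescence (30 min, room temperature) measured in the SBE-bla HEK 293T reporter wells after 5 hr compound treatment at 37 C and the 2 hr substrate step.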

[11] = qHTS assay to identify small molecule agonists of the TGF-beta/Smad signaling pathway (AID 1346859; active means well fitted activation curve with a large enough effect in the signal ratio in the repeat runs, not every such curve was filed as active; the % refers to the signal ratio; further: series mostly up to about 77 µM)
Procedure, shortened: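 Read-out: fluorescence at 460 and 530 nm (405 nm excitation) after a 2 hr room-temperature incubation with beta-lactamase FRET substrate. SBE-bla HEK 293T cells had been treated with test compounds for 5 hr at 37 C.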

[12] = target: Thyrotropin-releasing hormone receptor (Homo sapiens) (UniProt P34981); test: qHTS assay to identify small molecule agonists of the thyrotropin-releasing hormone receptor (TRHR) signaling pathway (AID 1346891; calls by dose curve; further: potency means the concentration at half of the fitted maximal effect;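 on activation: HEK293 cells expressing TRHR with calcium dye readout; series mostly up to about 58 µM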)
Procedure, shortened: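 HEK293/TRHR cells, 1500 per well, 18 h 37 °C; Ca dye 2 h 37 °C; pin-tool compound addition (agonist mode); kinetic fluorescence 3 min, 1 s reads; 15 concentrations, triplicate.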

[13] = Human pregnane X receptor (PXR) small molecule agonists, qHTS cell viability counter screen (AID 1346977); further: nearly all actives have a fitted effect of over 50% in size; further: potency means the concentration at half of the fitted maximal effect
Procedure, shortened: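 Fluorescence read-out (CellTiter-Fluor) of viability in PXR-Luc HepG2 cells, multiplexed with the luciferase agonist read. Compounds in DMSO added after 5hr plating; 24hr total exposure at 37C, 5% CO2.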

[14] = Caspase-3/7 induction in HepG2 cells by small molecules, qHTS assay (AID 1346978); further: nearly all actives have a fitted effect of over 15% in size; further: potency means the concentration at half of the fitted maximal effect
Procedure, shortened: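 Wild-type HepG2 cells (2,000/well) were settled 5 h at 37 C, 5% CO2, then exposed to compounds in DMSO for 17 h. Caspase-3/7 activity was read by luminescence 30 min after adding Caspase-Glo 3/7 reagent at room temperature.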

[15] = Caspase-3/7 induction in CHO-K1 cells by small molecules, qHTS assay (AID 1346980); further: nearly all actives have a fitted effect of over 15% in size; further: potency means the concentration at half of the fitted maximal effect
Procedure, shortened: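 Wild-type cells were seeded at 1,500 per well and settled 5 hr at 37 C, 5% CO2, then exposed to DMSO-dissolved compounds for 17 hr. Caspase-Glo 3/7 reagent was added, and luminescence was read after 30min at room temperature.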

[16] = target: Androgen receptor (Homo sapiens) (UniProt P10275); test: qHTS assay to identify small molecule agonists of the androgen receptor (AR) signaling pathway in the presence of an antagonist (AID 1259381; calls by dose curve; further: nearly all actives have a fitted effect of over 15% in size; further: potency means the concentration at half of the fitted maximal effect)
Procedure, shortened: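 Cells are MDA-kb2 (human breast carcinoma, MMTV-luc, AR/GR responsive). Nilutamide is present at 3.0uM final throughout; compounds are added at 15 concentrations and incubated 16hr at 37C before ONE-Glo luminescence detection.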

[17] = target: Progesterone receptor (Homo sapiens) (UniProt P06401); test: qHTS assay to identify small molecule antagonists of the progesterone receptor (PR) signaling pathway (AID 1346795; active means well fitted inhibition curve with a large enough effect in the signal ratio in the repeat runs, not every such curve was filed as active; the % refers to the signal ratio)
Procedure, shortened: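 Beta-lactamase reporter, HEK293T PR-UAS-bla line; 2% charcoal-stripped FBS; 6 hr pre-incubation, 37C/5% CO2. Compound + R5020 1 nM final, 16 hr. LiveBLAzer B/G FRET substrate, 2 hr RT; fluorescence intensity read.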

[18] = qHTS assay to identify small molecule antagonists of the progesterone receptor (PR) signaling pathway - cell viability counter screen (AID 1346798); further: nearly all actives have a fitted effect of over 50% in size; further: potency means the concentration at half of the fitted maximal effect
Procedure, shortened: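 Luminescence readout (CellTiter-Glo, 30 min, RT) of viability in PR-UAS-bla HEK293T cells exposed to compound and R5020 agonist for 16 hr at 37C, 5% CO2; run in the same wells as the beta-lactamase reporter read.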

[19] = target: Thyrotropin-releasing hormone receptor (Homo sapiens) (UniProt P34981); test: qHTS assay to identify small molecule antagonists of the thyrotropin-releasing hormone receptor (TRHR) signaling pathway (AID 1346877; active means well fitted inhibition curve with a large enough effect in the repeat runs, not every such curve was filed as active; further: series mostly up to about 51 µM)
Procedure, shortened: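 Cells (TRHR-HEK293) are plated and kept 18 h at 37 °C/5% CO2. A calcium-sensitive dye is added for 2 h, compound follows for 5 min at room temperature, and TRH is then given at 1 nM final.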

[20] = Caspase-3/7 induction in CHO-K1 cells by small molecules, qHTS cell viability counter screen (AID 1346979); further: nearly all actives have a fitted effect of over 35% in size; further: potency means the concentration at half of the fitted maximal effect
Procedure, shortened: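 CHO-K1 wt, 1,500 cells/well; 5hr pre-incubation 37C/5% CO2; compound pin transfer (DMSO); 16hr exposure; CellTiter-Fluor added, 1hr, fluorescence read.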

Chain of Thyrotropin-releasing hormone receptor (Homo sapiens) (P34981 whole entry, looked up): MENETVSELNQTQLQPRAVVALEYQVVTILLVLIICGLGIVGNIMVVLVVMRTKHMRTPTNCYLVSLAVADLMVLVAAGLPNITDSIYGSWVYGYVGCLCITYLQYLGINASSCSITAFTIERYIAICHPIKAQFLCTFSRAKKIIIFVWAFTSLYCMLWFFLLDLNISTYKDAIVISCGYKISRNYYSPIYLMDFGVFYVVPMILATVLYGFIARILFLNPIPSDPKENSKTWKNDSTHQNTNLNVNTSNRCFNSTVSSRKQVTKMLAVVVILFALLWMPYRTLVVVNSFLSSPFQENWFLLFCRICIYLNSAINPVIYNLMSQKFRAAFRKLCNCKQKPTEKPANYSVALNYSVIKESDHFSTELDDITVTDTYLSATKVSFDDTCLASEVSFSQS
Chain of Thyrotropin receptor (Homo sapiens) (P16473 whole entry, looked up): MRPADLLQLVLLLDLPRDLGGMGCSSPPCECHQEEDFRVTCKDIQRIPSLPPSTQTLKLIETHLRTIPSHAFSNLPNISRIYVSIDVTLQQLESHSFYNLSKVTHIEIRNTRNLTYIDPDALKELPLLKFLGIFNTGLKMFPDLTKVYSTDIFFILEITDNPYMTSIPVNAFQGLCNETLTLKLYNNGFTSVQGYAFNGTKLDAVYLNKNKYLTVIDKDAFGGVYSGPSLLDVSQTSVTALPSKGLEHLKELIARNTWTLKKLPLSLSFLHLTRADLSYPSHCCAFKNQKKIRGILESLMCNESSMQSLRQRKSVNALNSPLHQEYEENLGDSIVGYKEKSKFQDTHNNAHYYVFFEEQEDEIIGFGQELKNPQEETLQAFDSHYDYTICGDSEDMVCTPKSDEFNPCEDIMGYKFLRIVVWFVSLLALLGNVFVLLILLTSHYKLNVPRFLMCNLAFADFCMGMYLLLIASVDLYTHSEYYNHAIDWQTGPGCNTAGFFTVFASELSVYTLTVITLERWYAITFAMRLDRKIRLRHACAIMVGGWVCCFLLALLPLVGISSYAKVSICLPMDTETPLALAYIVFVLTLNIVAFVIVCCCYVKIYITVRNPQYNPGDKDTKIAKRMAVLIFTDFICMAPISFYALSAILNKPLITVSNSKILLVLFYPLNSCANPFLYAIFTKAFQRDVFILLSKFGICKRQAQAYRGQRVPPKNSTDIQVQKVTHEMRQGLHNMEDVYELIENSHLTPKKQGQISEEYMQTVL
Chain of Androgen receptor (Homo sapiens) (P10275 whole entry, looked up): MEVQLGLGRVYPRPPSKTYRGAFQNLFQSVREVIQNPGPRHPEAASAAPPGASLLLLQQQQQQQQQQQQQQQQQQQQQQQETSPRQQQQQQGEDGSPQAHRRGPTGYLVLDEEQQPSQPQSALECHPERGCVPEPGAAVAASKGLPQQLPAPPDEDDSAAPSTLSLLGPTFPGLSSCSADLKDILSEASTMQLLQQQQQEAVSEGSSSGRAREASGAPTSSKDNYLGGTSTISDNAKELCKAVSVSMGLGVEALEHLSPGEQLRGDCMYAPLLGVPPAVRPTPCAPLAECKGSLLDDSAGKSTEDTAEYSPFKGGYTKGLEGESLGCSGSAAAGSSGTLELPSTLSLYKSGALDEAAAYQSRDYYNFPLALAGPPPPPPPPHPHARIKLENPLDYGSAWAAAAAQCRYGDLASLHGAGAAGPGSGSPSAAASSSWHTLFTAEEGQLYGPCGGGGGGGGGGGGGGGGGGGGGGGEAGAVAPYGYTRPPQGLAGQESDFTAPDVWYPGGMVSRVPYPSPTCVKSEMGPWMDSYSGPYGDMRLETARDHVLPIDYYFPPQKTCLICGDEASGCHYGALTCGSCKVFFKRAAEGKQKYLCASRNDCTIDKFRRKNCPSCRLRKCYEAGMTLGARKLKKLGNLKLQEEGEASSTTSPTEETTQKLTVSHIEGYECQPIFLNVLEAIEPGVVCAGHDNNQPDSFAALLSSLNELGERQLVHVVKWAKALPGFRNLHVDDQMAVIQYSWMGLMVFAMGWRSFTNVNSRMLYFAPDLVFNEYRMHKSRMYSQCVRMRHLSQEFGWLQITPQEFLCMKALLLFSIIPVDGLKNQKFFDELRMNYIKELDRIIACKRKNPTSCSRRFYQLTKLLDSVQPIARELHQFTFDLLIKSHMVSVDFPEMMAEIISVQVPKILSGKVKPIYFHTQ
Chain of Progesterone receptor (Homo sapiens) (P06401 whole entry, looked up): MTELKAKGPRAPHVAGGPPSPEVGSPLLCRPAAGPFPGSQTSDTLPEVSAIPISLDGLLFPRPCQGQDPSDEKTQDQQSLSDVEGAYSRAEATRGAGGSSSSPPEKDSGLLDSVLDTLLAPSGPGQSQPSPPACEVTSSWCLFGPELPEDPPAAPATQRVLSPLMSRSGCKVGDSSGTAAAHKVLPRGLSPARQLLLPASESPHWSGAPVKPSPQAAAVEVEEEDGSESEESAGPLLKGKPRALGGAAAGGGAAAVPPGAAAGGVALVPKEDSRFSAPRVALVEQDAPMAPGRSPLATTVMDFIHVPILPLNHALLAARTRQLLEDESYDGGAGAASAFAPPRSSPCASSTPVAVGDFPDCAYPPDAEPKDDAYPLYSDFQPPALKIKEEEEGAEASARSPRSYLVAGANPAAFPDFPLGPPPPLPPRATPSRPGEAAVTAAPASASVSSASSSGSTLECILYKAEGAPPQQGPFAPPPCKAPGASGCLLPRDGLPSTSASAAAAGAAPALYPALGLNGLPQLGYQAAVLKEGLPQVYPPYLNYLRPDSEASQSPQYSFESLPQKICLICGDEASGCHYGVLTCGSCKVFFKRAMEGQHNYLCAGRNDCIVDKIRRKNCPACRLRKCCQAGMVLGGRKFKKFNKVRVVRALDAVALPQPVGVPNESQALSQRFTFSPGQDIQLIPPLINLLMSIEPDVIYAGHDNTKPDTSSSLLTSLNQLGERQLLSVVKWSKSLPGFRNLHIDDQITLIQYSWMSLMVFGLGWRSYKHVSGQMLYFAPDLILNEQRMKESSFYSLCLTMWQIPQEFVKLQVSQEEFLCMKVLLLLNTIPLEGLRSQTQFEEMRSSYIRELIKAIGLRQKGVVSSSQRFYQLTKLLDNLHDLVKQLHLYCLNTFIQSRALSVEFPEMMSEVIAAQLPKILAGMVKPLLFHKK
Chain of Estrogen receptor (Homo sapiens) (P03372 whole entry, looked up): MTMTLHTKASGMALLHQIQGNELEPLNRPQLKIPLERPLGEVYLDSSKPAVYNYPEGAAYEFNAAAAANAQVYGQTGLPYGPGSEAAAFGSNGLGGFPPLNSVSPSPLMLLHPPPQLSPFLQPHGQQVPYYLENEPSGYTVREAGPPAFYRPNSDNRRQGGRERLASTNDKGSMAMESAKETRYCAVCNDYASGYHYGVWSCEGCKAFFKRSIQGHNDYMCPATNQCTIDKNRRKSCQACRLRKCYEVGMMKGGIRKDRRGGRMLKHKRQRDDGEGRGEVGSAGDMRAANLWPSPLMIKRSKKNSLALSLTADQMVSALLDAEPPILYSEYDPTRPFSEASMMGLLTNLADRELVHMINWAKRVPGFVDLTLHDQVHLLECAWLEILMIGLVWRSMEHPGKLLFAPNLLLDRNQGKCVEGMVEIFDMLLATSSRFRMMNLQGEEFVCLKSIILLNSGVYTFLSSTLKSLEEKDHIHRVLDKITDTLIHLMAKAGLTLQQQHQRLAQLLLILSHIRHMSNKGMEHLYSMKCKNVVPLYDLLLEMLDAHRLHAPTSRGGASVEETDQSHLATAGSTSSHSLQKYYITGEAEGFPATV

Structure (SMILES) | Potency [1] | Potency [2] | Potency [3] | Potency [4] | Potency [5] | Potency [6] | outcome [7] | Potency [8] | Potency [9] | Potency [10] | outcome [11] | Potency [12] | Potency [13] | Potency [14] | Potency [15] | Potency [16] | Potency [17] | Potency [18] | Potency [19] | Potency [20]
CO[Si](OC)(c1ccccc1)c1ccccc1 | inactive | inactive | inactive | inactive | inactive | inactive | inactive | inactive | inactive | inactive | inactive | inactive | inactive | inactive | inactive |  |  |  |  | 
CCN(CC)c1ccc2c(c1)Oc1cc(N(CC)CC)ccc1C21OC(=O)c2ccccc21 | 10.6 µM (active) |  | inactive |  |  | 5.31 µM (active) | inactive | inactive | inactive | inactive | inactive | 15.1 µM (active) | 4.22 µM (active) | inactive | inactive | inactive | inactive | inactive | inactive | 
COc1cc(OC)nc(NC(=O)NS(=O)(=O)Nc2ccccc2C(=O)N(C)C)n1 | inactive | inactive | inactive | inactive | inactive |  | inactive | inactive | inactive |  | inactive | inactive | inactive | inactive | inactive |  |  |  | inactive | inactive
Cc1ccc2n[nH]nc2c1 | inactive | inactive | inactive | inactive | inactive | inactive | inactive | inactive | inactive | inactive | inactive | inactive | inactive | inactive | inactive |  |  | inactive | inactive | inactive
CSc1ccc(O)cc1C | 61.1 µM (active) |  | inactive | inactive | inactive | inactive | inactive | inactive | inactive | inactive | inactive |  |  | inactive | inactive | inactive |  | 61.1 µM (active) |  | 
Nc1ccc(F)c([N+](=O)[O-])c1 | inactive | inactive | inactive | inactive | inactive | inactive | inactive |  | inactive | inactive | inactive | inactive | inactive | inactive | inactive |  | inactive | inactive | inactive | inactive
Cn1ccnc1 | inactive | inactive | inactive | inactive | inactive | inactive | inactive | inactive |  | inactive | inactive | inactive | inactive | inactive | inactive |  | inactive | inactive | inactive | inactive
CN1CC[C@H](c2c(O)cc(O)c3c(=O)cc(-c4ccccc4Cl)oc23)[C@H](O)C1 | inactive | inactive |  |  |  |  |  |  | inactive | inactive |  |  | 0.0944 µM (active) | 0.237 µM (active) | 0.266 µM (active) | inactive |  |  |  | 
CCSCC | inactive | inactive | inactive |  |  | inactive |  |  | inactive | inactive | inactive | inactive |  | inactive | inactive |  |  |  | inactive | inactive
CC(c1cc(C(C)(C)C)cc(C(C)(C)C)c1O)c1cc(C(C)(C)C)cc(C(C)(C)C)c1O | inactive | inactive | inactive | inactive | inactive | inactive | inactive | inactive | inactive |  | inactive | inactive | inactive | inactive | inactive |  |  | inactive | inactive | 
CCN(CC)c1ccc(C=O)c(O)c1 |  | inactive | inactive | inactive | inactive |  | inactive | inactive | inactive | inactive | inactive |  | inactive | inactive | inactive | 43.3 µM (active) |  | inactive |  | 
CCC(C)(C)c1ccc(CC(C)CN2C[C@@H](C)O[C@@H](C)C2)cc1 (stereo partly drawn) | 26.6 µM (active) | inactive |  | inactive |  | inactive | inactive |  | inactive | inactive | inactive | inactive | inactive | inactive | inactive |  | inactive | inactive | inactive | 
Clc1nc(C(Cl)(Cl)Cl)c(Cl)c(Cl)c1Cl | 8.63 µM (active) |  | inactive | inactive |  | inactive | inactive | inactive | inactive | inactive | inactive | inactive |  |  | 30.6 µM (active) |  |  |  | inactive | 30.6 µM (active)
CC/C=C(\C)C=O | inactive | inactive |  | inactive | inactive | inactive | inactive | inactive |  | inactive | inactive | inactive | inactive | inactive | inactive |  | inactive | inactive |  | 
COc1c(Br)cc(Br)c(C)c1Br | inactive | inactive |  | inactive |  | inactive | inactive | inactive | inactive | inactive | inactive | inactive | inactive | inactive | inactive |  | inactive | inactive |  | inactive
Nc1cccnc1N | inactive | inactive |  | inactive |  |  | inactive | inactive | inactive | inactive | inactive |  | inactive | inactive | inactive |  |  | inactive |  | 
CCCCCCCCCCCCCCCCC(C(=O)O)C(O)(CC(=O)O)C(=O)O (stereo not drawn) |  | inactive | inactive | inactive | inactive |  | inactive | inactive | inactive | inactive | inactive | inactive | inactive | inactive | inactive | inactive | inactive | inactive | inactive | inactive
